This is an account of results in the supplement of paper PMC10037445.

Over roughly 2,900 compounds, “NF-kB SEAP reporter activity, fold change vs agonist alone” has its median near 0.99; the highest 2% begin near 2.6. The sample as a whole holds a higher share of the highest values than the screen did.

Assay [1] concerns RAW-Dual. In words: NF-kB SEAP reporter activity, fold change vs agonist alone; higher = enhanced NF-kB activity. As to conditions: library stock concentration (final ~1000-fold dilution): 10 mM. In short, it runs like this: (§1)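 RAW-Dual macrophages (50,000 cells/well in DMEM, 384-well plates) received 50 nL of library stock by pin tool, then a PRR agonist 1 h later, and were kept at 37 °C, 5% CO2. After 20 hours, supernatant was read for IRF by QuantiLuc luminescence and for NF-κB by QuantiBlue absorbance at 620 nm. Reporter activity is fold change over agonist-alone wells. Cytotoxic wells had IncuCyte confluency below 70% of agonist controls in both mask sets.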

The test system of assay [2] is RAW-Dual. In words: NF-kB SEAP reporter activity, fold change vs agonist alone; cytotoxicity flag (confluency mask): cytotoxic (confluency <70% of control); higher = enhanced NF-kB activity. A digest of the protocol: as §1
Assay [3] deals with RAW-Dual. Description: NF-kB SEAP reporter activity, fold change vs agonist alone; cytotoxicity flag (confluency mask): not cytotoxic; higher = enhanced NF-kB activity. In short, it runs like this: as §1
[4] abbreviates: cytotoxicity flag (confluency mask): not cytotoxic, agonist: Imiquimod (TLR7) […].
Setting [5] is: cytotoxicity flag (confluency mask): not cytotoxic, agonist: MPLA (TLR4) […].
Where [6] appears, read: agonist: ODN 1826 (TLR9) 0.5 ug/mL.
Where [7] appears, read: agonist: Pam2CSK4 (TLR2/6) 0.1 ug/mL.
Setting [8] is: agonist: Pam3CSK4 (TLR2/1) 0.1 ug/mL.
[9] abbreviates: cytotoxicity flag (confluency mask): cytotoxic (confluency <70% of control), agonist: Imiquimod (TLR7) […].
The mark [10] stands for this setting: cytotoxicity flag (confluency mask): cytotoxic (confluency <70% of control), agonist: MPLA (TLR4) […].

For the compound `COc1ccc(Cn2c3ncnc4c(ncn4Cc4ccc(OC)cc4)c-3nc2=O)cc1`, the “NF-kB SEAP reporter activity” value in the assay with RAW-Dual [1] (setting [4]) turned out to be 1.43; with RAW-Dual [1] (setting [5]), 2.08.

For the compound `CC(=O)c1ccc2c(c1)c1cc(C(C)=O)ccc1n2CCNC(C)C` (library stock concentration (final ~1000-fold dilution): 10 mM), the “NF-kB SEAP reporter activity” value in the assay with RAW-Dual [2] (agonist: LPS (TLR4) 0.1 ug/mL) turned out to be 0.301; in the assay with RAW-Dual [2] (setting [6]), 0.193; with RAW-Dual [2] (setting [7]), 0.0764; in the assay on RAW-Dual [2] (setting [8]) it was 0.183.

For `CC(=O)c1ccc2c(c1)c1cc(C(C)=O)ccc1n2CCNC(C)C`, the figures for the “NF-kB SEAP reporter activity” value with RAW-Dual [1] (setting [9]) and in the assay on RAW-Dual [1] (setting [10]) were 0.147 and 0.242, respectively.

As for `NC(=O)c1cccc(-c2cc(Nc3ccc(OC(F)(F)F)cc3)ncn2)c1` (library stock concentration (final ~1000-fold dilution): 10 mM), the “NF-kB SEAP reporter activity” value is 1.21 in the assay with RAW-Dual [3] (agonist: LPS (TLR4) 0.1 ug/mL), 0.672 with RAW-Dual [3] (setting [6]), 0.944 with RAW-Dual [3] (setting [7]) and 0.869 with RAW-Dual [3] (setting [8]).

`COc1cc(F)ccc1-c1ncnc(Nc2cccc(CS(C)(=N)=O)c2)n1` (centres undefined): the “NF-kB SEAP reporter activity” value worked out at 1.26 in the assay with RAW-Dual [1] (setting [9]) and 1.31 with RAW-Dual [1] (setting [10]).

For `COc1ccccc1-c1cc(Nc2cccc(CS(N)(=O)=O)c2)ncn1`, the results for the “NF-kB SEAP reporter activity” value in the assay on RAW-Dual [1] (setting [4]) and with RAW-Dual [1] (setting [5]) were 1.45 and 2.59, respectively.

Take `NC(=O)c1cccc(-c2cc(Nc3ccc(OC(F)(F)F)cc3)ncn2)c1`: the “NF-kB SEAP reporter activity” value in the assay with RAW-Dual [1] (setting [4]) is 1.24; in the assay on RAW-Dual [1] (setting [5]), 1.11.

Take `COc1cc(F)ccc1-c1ncnc(Nc2cccc(CS(C)(=N)=O)c2)n1` (centres undefined) (library stock concentration (final ~1000-fold dilution): 10 mM): the “NF-kB SEAP reporter activity” value is 0.786 in the assay on RAW-Dual [2] (agonist: LPS (TLR4) 0.1 ug/mL), 1.4 with RAW-Dual [2] (setting [6]), 0.277 in the assay on RAW-Dual [2] (setting [7]) and 0.421 in the assay with RAW-Dual [2] (setting [8]).

`COc1ccccc1-c1cc(Nc2cccc(CS(N)(=O)=O)c2)ncn1` (library stock concentration (final ~1000-fold dilution): 10 mM): the “NF-kB SEAP reporter activity” value was found to be 2.67 with RAW-Dual [3] (agonist: LPS (TLR4) 0.1 ug/mL), 2.18 in the assay with RAW-Dual [3] (setting [6]), 0.783 with RAW-Dual [3] (setting [7]) and 1.55 with RAW-Dual [3] (setting [8]).

As to `CCOc1cc(=O)[nH]cc1-c1ccc(CC(=O)Nc2cc(C(C)(C)C(F)(F)F)on2)c(F)c1` (library stock concentration (final ~1000-fold dilution): 10 mM), the “NF-kB SEAP reporter activity” value in the assay on RAW-Dual [3] (agonist: LPS (TLR4) 0.1 ug/mL) was 0.538; in the assay with RAW-Dual [3] (setting [6]), 0.276; with RAW-Dual [3] (setting [7]), 0.163; in the assay with RAW-Dual [3] (setting [8]), 0.188.

As for `CCOc1cc(=O)[nH]cc1-c1ccc(CC(=O)Nc2cc(C(C)(C)C(F)(F)F)on2)c(F)c1`, the “NF-kB SEAP reporter activity” value was found to be 0.281 with RAW-Dual [1] (setting [4]) and 0.545 in the assay with RAW-Dual [1] (setting [5]).

On to `CC(C)=CCCC(C)(OC1OC(CO)C(O)C(O)C1O)C1CCC2(C)C1C(O)CC1C3(C)CCC(OC4OC(CO)C(O)C(O)C4OC4OC(CO)C(O)C(O)C4O)C(C)(C)C3CCC12C` (centres undefined) (library stock concentration (final ~1000-fold dilution): 10 mM), for which the “NF-kB SEAP reporter activity” value in the assay on RAW-Dual [3] (agonist: LPS (TLR4) 0.1 ug/mL) amounted to 0.838; with RAW-Dual [3] (setting [6]), 1.11; with RAW-Dual [3] (setting [7]) it was 0.899; in the assay on RAW-Dual [3] (setting [8]) it was 1.02.

As to `CC(C)=CCCC(C)(OC1OC(CO)C(O)C(O)C1O)C1CCC2(C)C1C(O)CC1C3(C)CCC(OC4OC(CO)C(O)C(O)C4OC4OC(CO)C(O)C(O)C4O)C(C)(C)C3CCC12C` (centres undefined), the “NF-kB SEAP reporter activity” value in the assay with RAW-Dual [1] (setting [4]) worked out at 1.01; in the assay on RAW-Dual [1] (setting [5]), 1.02.

For the compound `CCCC(Nc1nc(-c2ccc(NC(=O)NCC)c(OC)c2)ncc1C)c1cccnc1` (centres undefined), the “NF-kB SEAP reporter activity” value with RAW-Dual [1] (setting [4]) is 2.63; in the assay with RAW-Dual [1] (setting [5]) it was 2.57.

Turning to `CCCC(Nc1nc(-c2ccc(NC(=O)NCC)c(OC)c2)ncc1C)c1cccnc1` (centres undefined) (library stock concentration (final ~1000-fold dilution): 10 mM), the “NF-kB SEAP reporter activity” value amounted to 5.93 in the assay with RAW-Dual [3] (agonist: LPS (TLR4) 0.1 ug/mL), 3.66 in the assay on RAW-Dual [3] (setting [6]), 2.2 in the assay on RAW-Dual [3] (setting [7]) and 2.92 in the assay with RAW-Dual [3] (setting [8]).

`O=C(/C=C/c1ccc(O)c(O)c1/C=C/c1ccc(O)c(O)c1)OC(Cc1ccc(O)c(O)c1)C(=O)O` (centres undefined) (library stock concentration (final ~1000-fold dilution): 10 mM): the “NF-kB SEAP reporter activity” value in the assay on RAW-Dual [3] (agonist: LPS (TLR4) 0.1 ug/mL) was determined as 1.09; in the assay on RAW-Dual [3] (setting [6]) it was 0.836; with RAW-Dual [3] (setting [7]), 0.837; in the assay with RAW-Dual [3] (setting [8]) it was 0.289.

`O=C(/C=C/c1ccc(O)c(O)c1/C=C/c1ccc(O)c(O)c1)OC(Cc1ccc(O)c(O)c1)C(=O)O` (centres undefined): the entries for the “NF-kB SEAP reporter activity” value in the assay with RAW-Dual [1] (setting [4]) and in the assay on RAW-Dual [1] (setting [5]) were 0.405 and 0.891, respectively.

For `CCn1c2ccccc2c2cc(CNCc3ccccc3OC)ccc21.Cl`, the “NF-kB SEAP reporter activity” value in the assay on RAW-Dual [1] (setting [9]) worked out at 1.22; in the assay with RAW-Dual [1] (setting [10]), 1.37.

Consider `CCn1c2ccccc2c2cc(CNCc3ccccc3OC)ccc21.Cl` (library stock concentration (final ~1000-fold dilution): 10 mM), for which the “NF-kB SEAP reporter activity” value with RAW-Dual [2] (agonist: LPS (TLR4) 0.1 ug/mL) was 1.06; in the assay on RAW-Dual [2] (setting [6]), 0.394; in the assay with RAW-Dual [2] (setting [7]), 0.659; with RAW-Dual [2] (setting [8]) it was 0.641.

With `CCn1c2ccccc2c2cc(-n3nncc3-c3ccccc3)ccc21`, the “NF-kB SEAP reporter activity” value in the assay on RAW-Dual [1] (setting [4]) worked out at 1.66; in the assay on RAW-Dual [1] (setting [5]), 2.14.

Take `CCn1c2ccccc2c2cc(-n3nncc3-c3ccccc3)ccc21` (library stock concentration (final ~1000-fold dilution): 10 mM): the “NF-kB SEAP reporter activity” value with RAW-Dual [3] (agonist: LPS (TLR4) 0.1 ug/mL) is 3.15; in the assay with RAW-Dual [3] (setting [6]) it was 1.82; in the assay on RAW-Dual [3] (setting [7]), 1.81; with RAW-Dual [3] (setting [8]), 2.79.

For `CC(=O)N1CCN(c2ccc(NC(=O)Cc3cnc(-c4ccnc(F)c4)c(C)c3)nc2)CC1`, the “NF-kB SEAP reporter activity” value in the assay on RAW-Dual [1] (setting [4]) was 0.874; in the assay with RAW-Dual [1] (setting [5]), 1.

`CC(=O)N1CCN(c2ccc(NC(=O)Cc3cnc(-c4ccnc(F)c4)c(C)c3)nc2)CC1` (library stock concentration (final ~1000-fold dilution): 10 mM): the “NF-kB SEAP reporter activity” value came to 0.956 in the assay on RAW-Dual [3] (agonist: LPS (TLR4) 0.1 ug/mL), 0.965 in the assay on RAW-Dual [3] (setting [6]), 0.991 with RAW-Dual [3] (setting [7]) and 1.03 in the assay with RAW-Dual [3] (setting [8]).

Regarding `CC(/C=C/C=C(\C)C(=O)OC1OC(COC2OC(CO)C(O)C(O)C2O)C(O)C(O)C1O)=C\C=C\C=C(C)\C=C\C=C(/C)C(=O)OC1OC(COC2OC(CO)C(O)C(O)C2O)C(O)C(O)C1O` (centres undefined) (library stock concentration (final ~1000-fold dilution): 10 mM), the “NF-kB SEAP reporter activity” value worked out at 1.08 in the assay with RAW-Dual [3] (agonist: LPS (TLR4) 0.1 ug/mL), 0.948 with RAW-Dual [3] (setting [6]), 1.16 in the assay with RAW-Dual [3] (setting [7]) and 1.19 in the assay on RAW-Dual [3] (setting [8]).

Regarding `CC(/C=C/C=C(\C)C(=O)OC1OC(COC2OC(CO)C(O)C(O)C2O)C(O)C(O)C1O)=C\C=C\C=C(C)\C=C\C=C(/C)C(=O)OC1OC(COC2OC(CO)C(O)C(O)C2O)C(O)C(O)C1O` (centres undefined), the “NF-kB SEAP reporter activity” value turned out to be 0.915 with RAW-Dual [1] (setting [4]) and 1.03 in the assay on RAW-Dual [1] (setting [5]).
